Test [1] in a line: A549 cell viability effects, profiling panel, calcein-AM fluorescence, 48 h, basal (AID 1162). Further: test concentration not given here. The settings on record: higher = more signal.
The nature of test [2]: adipocyte viability effects, profiling panel, cell-based, 3T3-L1 adipocytes, calcein-AM fluorescence, 48 h, basal (AID 1163). Further: test concentration not given here. The settings on record: 3T3-L1 adipocytes viability, higher = more signal.
Test [3] in a line: HepG2 cell viability effects, profiling panel, calcein-AM fluorescence, 48 h, basal (AID 1164). Further: test concentration not given here. To be noted: higher = more signal.
The nature of test [4]: MM1S cell viability effects, profiling panel, calcein-AM fluorescence, 48 h, basal (AID 1165).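 Further: viability of MM1S multiple myeloma cells under basal unstimulated conditions; test concentration not given here.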 To be noted: higher = more signal.
Test [5] in a line: basal RPMI8226 viability, no added stimulus, profiling panel, cell-based, calcein-AM fluorescence, 48 h, PK04 Diversity Set (AID 1166).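 Further: cells grown under basal conditions without added stimulus; test concentration not given here.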 To be noted: RPMI8226 myeloma viability, higher = more signal.
Test [6] in a line: basal HepG2 mitochondrial membrane potential changes, profiling panel, cell-based, JC-1 fluorescence, 24 h, 100 nL compound (AID 1167). Further: test concentration not given here. The settings on record: higher = more signal.
A short description of test [7]: basal 3T3-L1 adipocyte mitochondrial potential changes, profiling panel, cell-based, JC-1 fluorescence, 3T3-L1 adipocytes, 24 h, 100 nL compound (AID 1168). Further: test concentration not given here. To be noted: JC-1 mitochondrial fluorescence, higher = more signal, called active from +8 up or from −8 down.
A short description of test [8]: basal RPMI8226 mitochondrial membrane potential changes, profiling panel, cell-based, JC-1 fluorescence, 24 h, 100 nL compound (AID 1169). Further: test concentration not given here. The settings on record: RPMI8226 myeloma, JC-1 mitochondrial potential fluorescence, higher = more signal.
Test [9] in a line: basal MM1S mitochondrial membrane potential changes, profiling panel, cell-based, JC-1 fluorescence, 24 h, 100 nL compound (AID 1170). Further: test concentration not given here. To be noted: higher = more signal.
The nature of test [10]: A549 lung cancer cell viability effects, profiling panel, resazurin fluorescence, 24 h, PK04 Diversity Set (AID 1171). Further: test concentration not given here. To be noted: higher = more signal, called active from +8 up or from −8 down.
Test [11] can be described thus: HepG2 liver cancer cell viability effects, profiling panel, resazurin fluorescence, 24 h, PK04 Diversity Set (AID 1172). Further: test concentration not given here. The settings on record: higher = more signal. On the technique in general: Alamar Blue is a resazurin reagent that responds to reducing activity.
Test [12] is described as follows: basal S. cerevisiae growth modulation, no modifier, primary screen, OD600, strain BY4716, 24 h, basal condition (AID 1173). The settings on record: OD600, 24 h, higher = more signal, called active from +8 up or from −8 down.
The nature of test [13]: MM1S myeloma cell viability, profiling panel, resazurin fluorescence, basal, 24 h, PK04 Diversity Set (AID 1174).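 Further: MM1S multiple myeloma cell line; test concentration not given here.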 The settings on record: higher = more signal, called active from +8 up or from −8 down.
Test [14] addresses Dihydroorotate dehydrogenase (quinone), mitochondrial (Plasmodium falciparum (isolate 3D7)) (UniProt Q08210). Nature of the test: PfDHODH enzyme inhibitors, primary screen, biochemical, C-terminal His tag, absorbance 600 nm (AID 1175).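 Further: recombinant parasite enzyme with a five histidine tag at its C terminus; test concentration not given here.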 The settings on record: DCIP absorbance 600 nm, higher = more signal, called active from +8 up or from −8 down.
Test [15] in a line: P. aeruginosa biofilm formation inhibitors, primary screen, strain PAO1, LB-PBS medium, absorbance 600 nm (AID 1176). Further: test concentration not given here. To be noted: P. aeruginosa PAO1 growth/biofilm, A600, 12 h; higher = more signal.
Test [16] can be described thus: S. cerevisiae RM11-1a growth modifiers, primary screen, strain RM11-1a, OD600, basal, 24 h (AID 1177).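 Further: cultures grown under basal conditions with no added stressor; test concentration not given here.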 To be noted: OD600, 24 h, higher = more signal, called active from +8 up or from −8 down.
A short description of test [17]: E. coli acrAB mutant growth effects, primary screen, E. coli filamentation inducers, strain DRC39, OD650, 24 h (AID 1178).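 Further: growth measured as culture turbidity by optical density at 650 nm; test concentration not given here.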 The settings on record: higher = more signal, called active from +8 up or from −8 down.
A short description of test [18]: E. coli acrAB mutant growth effects, primary screen, E. coli filamentation inducers, strain DRC39, OD650, 48 h (AID 1179).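 Further: screen aims at cell division blockers that make cells filament.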 To be noted: E. coli DRC39 delta-acrAB growth, higher = more signal, called active from +8 up or from −8 down.
Test [19] can be described thus: RPMI8226 myeloma cell viability, profiling panel, resazurin fluorescence, basal, 24 h, PK04 Diversity Set (AID 1180).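 Further: RPMI8826 multiple myeloma cell line at 5000 cells per well; test concentration not given here.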 The settings on record: higher = more signal.
Test [20] addresses E3 ubiquitin-protein ligase XIAP (Homo sapiens) (UniProt P98170). Nature of the test: XIAP binders, primary screen, biophysical, small-molecule microarray, fluorescence 635 nm (AID 1181).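 Further: score merges 667 nm emission and signal to noise over triplicate slides.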 The settings on record: small-molecule microarray binding, higher = more signal.

Activity calls are given as the source filed them. Unless noted, how the calls were made is not given here.

Dihydroorotate dehydrogenase (quinone), mitochondrial (Plasmodium falciparum (isolate 3D7)), sequence (Q08210 whole entry, looked up): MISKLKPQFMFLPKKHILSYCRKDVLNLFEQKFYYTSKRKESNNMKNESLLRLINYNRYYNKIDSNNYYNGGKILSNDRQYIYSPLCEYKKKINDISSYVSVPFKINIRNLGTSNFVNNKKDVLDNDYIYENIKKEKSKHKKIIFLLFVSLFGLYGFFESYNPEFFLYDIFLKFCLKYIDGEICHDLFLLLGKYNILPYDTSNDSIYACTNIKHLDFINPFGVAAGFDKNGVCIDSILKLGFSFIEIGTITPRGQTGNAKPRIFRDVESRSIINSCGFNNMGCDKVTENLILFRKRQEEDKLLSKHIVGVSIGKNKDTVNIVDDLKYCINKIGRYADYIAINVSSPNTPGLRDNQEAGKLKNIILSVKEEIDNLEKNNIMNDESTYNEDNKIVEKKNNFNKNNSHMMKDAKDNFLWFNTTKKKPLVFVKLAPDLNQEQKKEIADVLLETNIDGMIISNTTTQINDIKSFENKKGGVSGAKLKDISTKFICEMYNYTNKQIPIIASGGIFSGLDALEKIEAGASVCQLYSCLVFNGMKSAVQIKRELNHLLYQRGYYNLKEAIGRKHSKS
E3 ubiquitin-protein ligase XIAP (Homo sapiens), sequence (P98170 whole entry, looked up): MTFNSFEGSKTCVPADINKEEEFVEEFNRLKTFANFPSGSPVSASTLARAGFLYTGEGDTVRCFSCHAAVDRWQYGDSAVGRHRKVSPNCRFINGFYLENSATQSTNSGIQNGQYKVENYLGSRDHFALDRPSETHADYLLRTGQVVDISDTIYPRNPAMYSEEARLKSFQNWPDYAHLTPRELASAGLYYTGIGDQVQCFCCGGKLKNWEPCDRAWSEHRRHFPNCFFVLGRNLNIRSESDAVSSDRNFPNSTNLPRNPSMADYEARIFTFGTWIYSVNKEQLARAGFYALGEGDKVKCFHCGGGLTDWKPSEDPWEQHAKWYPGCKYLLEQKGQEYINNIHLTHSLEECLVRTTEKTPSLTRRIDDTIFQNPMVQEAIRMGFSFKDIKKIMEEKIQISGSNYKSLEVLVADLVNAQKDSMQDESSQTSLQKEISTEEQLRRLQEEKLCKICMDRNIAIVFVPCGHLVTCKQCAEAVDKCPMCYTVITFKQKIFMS

Consider `COCCCNC(=O)[C@]1(CCC(=O)OC(C)(C)C)N=C(c2ccc(OCCCO)cc2)O[C@@H]1c1ccccc1CN=[N+]=[N-]`, for which the z-score in test [1] was -0.651; in [2], -0.579; in [3], -0.421; in test [4] it was -0.658; in test [5], 0.338; in [6], -0.255. In addition, the z-score in test [7] is -0.2 (inactive); in test [8], -0.315; in test [9] it was -0.272; in [10] it was 0.743 (inactive); in test [11], 0.49; in test [12] it was -0.199 (inactive). Also, the z-score in test [13] is -0.123 (inactive); in test [15], 1.56 (inactive); in [16], -0.123 (inactive); in test [17], 0.323 (inactive); in test [18], -0.187 (inactive); in test [19], -0.0741. Also, the composite z-score in test [14] was 0.249 (inactive); in [20], 0.23.
Turning to `COc1cc(COC(C)=O)ccc1OC(C)=O`, the z-score in [1] is 1.97; in test [2], 0.223; in [3], 1.5; in [4], -0.0098; in test [5], -1.49; in test [6] it was -0.367. Further, the z-score in [7] was 0.374 (inactive); in test [8] it was -0.219; in [9], 0.528; in [10], 0.339 (inactive); in test [11], 0.858; in test [12], -0.715 (inactive). The z-score in test [13] is 0.101 (inactive); in [15] it was 0.317 (inactive); in [16] it was -1.35 (inactive); in test [17] it was 1.17 (inactive); in [18], 0.871 (inactive); in [19], 0.614. Besides, the composite z-score in [14] was -0.942 (inactive); in [20] it was -0.269.
Consider `CO[C@H]1O[C@H](CO)[C@@H](OC(=O)Nc2ccc(C(F)(F)F)cc2)[C@H](OC(=O)Nc2ccc3c(c2)OCO3)[C@@H]1OC(=O)Nc1ccc2c(c1)OCO2`, for which the z-score is -0.903 in test [1]; 0.102 in [2]; -1.81 in test [3]; -3.42 in test [4]; -3.51 in test [5]; -1.62 in test [6]. Further, the z-score in test [7] is -0.855 (inactive); in [8] it was -1.32; in [9] it was -1.36; in test [10] it was -1.99 (inactive); in test [11] it was -1.09; in test [12] it was 0.867 (inactive). Besides, the z-score in test [13] is -2.45 (inactive); in test [15] it was 1.54 (inactive); in test [16] it was 3.25 (inactive); in test [17], 1.53 (inactive); in test [18], 0.2 (inactive); in test [19] it was -1.97. Also, the values for the composite z-score in test [14] and in [20] were 0.524 (inactive) and 0.098, respectively.
Consider `C=CCNC(=O)[C@@H]1[C@H]2C(=O)O[C@H](c3ccccc3)[C@H](c3ccccc3)N2[C@H](c2ccc(O)cc2)[C@@]12C(=O)Nc1ccc(C#CCNC(N)=O)cc12`, for which the z-score was 0.0067 in test [1]; 1.09 in [2]; 0.767 in test [3]; -0.925 in test [4]; -0.179 in [5]; -1.14 in test [6]. The z-score in [7] is -1.07 (inactive); in test [8], -0.994; in test [9], 0.435; in test [10], 0.552 (inactive); in test [11], -0.361; in test [12], 0.295 (inactive). In addition, the z-score in [13] was 0.194 (inactive); in test [15], 0.0485 (inactive); in [16] it was 0.24 (inactive); in test [17], -0.0851 (inactive); in [18], -0.124 (inactive); in [19], 0.221. Moreover, the composite z-score in [14] was -0.433 (inactive); in [20], -0.33.
For `O=C1C[C@@](C(=O)NCCN2CCOCC2)(c2ccc([N+](=O)[O-])cc2)[C@@H](c2ccc(CO)cc2I)N1CC12CC3CC(CC(C3)C1)C2`, the z-score was -4.03 in [1]; 0.546 in test [2]; -5.11 in test [3]; -3.86 in [4]; -4.39 in test [5]; -2.72 in test [6]. In addition, the z-score in [7] is 0.981 (inactive); in test [8] it was -0.93; in [9], -2.17; in [10], -4.83 (inactive); in test [11], -5.11; in test [12] it was -12.9 (active). Further, the z-score is -6.88 (inactive) in test [13]; 0.941 (inactive) in [15]; -21.4 (active) in test [16]; -0.272 (inactive) in test [17]; -0.305 (inactive) in test [18]; -5.62 in test [19]. The composite z-score in test [14] is -0.227 (inactive); in [20] it was -0.0095.
For the compound `NC(=O)NCC#Cc1ccc2c(c1)[C@]1(C(=O)N2)[C@H](C(N)=O)[C@H]2C(=O)O[C@H](c3ccccc3)[C@H](c3ccccc3)N2[C@@H]1c1ccc(O)cc1`, the z-score in [1] was -0.851; in test [2] it was -0.842; in test [3] it was -0.848; in test [4], 0.201; in test [5], 0.375; in test [6] it was -1.73. Moreover, the z-score in test [7] is -0.344 (inactive); in [8] it was -0.758; in test [9], -0.094; in [10], 0.808 (inactive); in [11], 0.584; in test [12], -0.911 (inactive). The z-score in test [13] is 0.204 (inactive); in [15], -0.212 (inactive); in test [16], -0.732 (inactive); in [17], 0.0883 (inactive); in test [18] it was -0.612 (inactive); in test [19], -0.0275. Also, the composite z-score in [14] was -0.405 (inactive); in test [20], 0.156.
Turning to `CC(C)CNC(=O)[C@@]1(Cc2ccccc2I)c2ccccc2C(=O)N(C2CCCCC2)[C@H]1c1ccc(CO)cc1`, the z-score in [1] was -0.175; in test [2], -0.316; in test [3], -0.762; in test [4], -1.45; in test [5], -2.39; in test [6], -0.396. For the same compound, the z-score in [7] is -0.485 (inactive); in test [8], -0.594; in test [9], -0.213; in [10] it was 0.623 (inactive); in test [11], -0.462; in [12], 0.408 (inactive). For the same compound, the z-score in [13] is -0.424 (inactive); in test [15] it was 0.348 (inactive); in [16], -0.199 (inactive); in test [17], -0.113 (inactive); in test [18], -0.0397 (inactive); in test [19], -0.124. For the same compound, the composite z-score in test [14] is 0.193 (inactive); in test [20], -0.0789.
Consider `CC1(C)[C@@H]2CC(C(O)C3C=CC4C(=O)N(c5ccccc5)C(=O)C4N3Nc3ccc([N+](=O)[O-])cc3)=C[C@H]1C2` (stereo not given in full), for which the z-score in [1] was -0.0923; in test [2], -0.484; in [3] it was -0.0345; in [4], 0.114; in test [5], 0.287; in test [6] it was -1.41. Moreover, the z-score is -2.48 (inactive) in test [7]; 0.428 in test [8]; -1.09 in test [9]; 0.539 (inactive) in test [10]; -0.128 in test [11]; 0.318 (inactive) in test [12]. For the same compound, the z-score in [13] was 0.218 (inactive); in test [15], 1.07 (inactive); in test [16], 0.08 (inactive); in [17], -0.982 (inactive); in test [18], -0.512 (inactive); in test [19] it was 0.0954. Moreover, the figures for the composite z-score in test [14] and in [20] were 0.634 (inactive) and -0.141, respectively.

The values above are taken from PubChem BioAssay.
